HT1080-NT tox – kills 2HG-producing HT-1080-NT fibrosarcoma cells; Potency, µM (top dose mostly 46.1 µM), actives largely listed as cytotoxic; HT-1080-NT fibrosarcoma viability, CellTiter-Glo ATP luminescence, 48 h; 360,000 compounds, 1.6% hits;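 further: NT is the 2HG producing partner of a matched IDH1 knockdown line; nearly all actives have a fitted effect of over 55% in size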
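750 cells/well, RPMI + 5% FBS; 2 h settle, compound pin-transfer, 48 h at 37 degrees C. CellTiter-Glo 10 min RT, luminescence. Normalized to DMSO and media-only wells.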
HT1080 IDH1KD tx – toxicity to HT-1080 IDH1 knockdown cells (counter line) | Potency, µM (doses to about 46.1 µM), actives largely listed as cytotoxic | HT-1080 IDH1 knockdown viability, ATP luminescence, 48 h | 360,000 compounds, 2% hits | AID 686971
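% activity derives from luminescence (CellTiter-Glo), normalised to DMSO and no-cell wells. HT-1080-IDH1KD cells, 750/well, had 48 h compound exposure at 37 °C.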
IL1B secr inh – inhibitors of inflammasome signaling (IL-1 beta secretion); AID 743279; THP-1 LPS/ATP IL-1B secretion, AlphaLISA, 16 h; active compounds read low; 360,000 compounds, 4.7% hits; activity change, % at 57.5 µM; in the data active means activity change below about -50%; inconclusive means mostly about -30% to -49%
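Secreted IL-1B measured by AlphaLISA bead assay after 16 h compound exposure of THP-1 cells; compounds (final up to 57.5 uM) added 1 h before LPS (250 ng/mL) and ATP (1.25 mM) stimulation; lower signal means less secretion.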
DT40 TDP1 CPT – growth inhibition of DT40 Tdp1-/-;hTDP1 cells with camptothecin (screen for TDP1 inhibitors); AID 686979; Potency, µM (highest dose often 46.2 µM), usual class: inhibitors; 420,000 compounds, 12% hits; chicken DT40 Tdp1-/-;hTDP1 cells + 20 nM CPT, ATP luminescence, 48 h; further: nearly all actives have a fitted effect of over 55% in size
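Chicken DT40 Tdp1-/- cells complemented with human TDP1, 400 cells/well, exposed to compounds plus 20 nM camptothecin for at least 48 h at 37 C; viability read as ATP content by CellTiter-Glo luminescence.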
TDP1 cell noCPT – qHTS for Inhibitors of human tyrosyl-DNA phosphodiesterase 1 (TDP1): qHTS in cells in absence of CPT. DT40 Tdp1-/- hTDP1 cells, no CPT, ATP luminescence, 48 h. Potency, µM (titrated, usually from 46.2 µM), most hits filed as inhibitors. 420,000 compounds, 15% hits; further: nearly all actives have a fitted effect of over 55% in size
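Compound effects on proliferation are scored in DT40 Tdp1-/-;hTDP1 cells in the absence of CPT. ATP levels (CellTiter-Glo luminescence) are recorded after a ≥48 hr, 37 °C incubation.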
Hits are given with their value; i = inactive; ? = inconclusive; nt = no result given. This is a sample that favours compounds with a hit; in the whole collection about 19% have one here. Unless noted, the call rests on the fitted dose curve; in most records, active means well fitted curve in the direction sought with a large enough effect; inconclusive means small, poorly fitted or top-dose-only effect, or another doubt; inactive means no such curve, though single readings can be large; an effect the other way counts as inactive or inconclusive.

SMILES | HT1080-NT tox | HT1080 IDH1KD tx | IL1B secr inh | DT40 TDP1 CPT | TDP1 cell noCPT
COc1cccc(-c2nn(C)c3sc(C(=O)N4CCN(c5cccc(C)c5)C(C)C4)cc23)c1 (stereo not given) | nt | nt | nt | 21µM | 23µM
CCc1ccc(NC(=O)Nc2cn(C)c(=O)c3ccccc23)cc1 | nt | nt | nt | 20.6µM | 20.6µM
CCOc1ccccc1OCC(=O)Nc1nc2ccccc2[nH]1 | i | i | i | i | ?
CC(Sc1ccccc1)C(=O)NN=C1CCCCCCC1 (stereo not given) | i | i | i | i | i
Cc1nc(NC(=O)c2ccco2)sc1-c1csc(Nc2ccc(Cl)cc2Cl)n1 | ? | ? | i | 23µM | 15µM
CCN(CC)/C(=N\S(=O)(=O)c1ccccc1C)c1ccccc1 | i | i | i | i | i
Cc1cccc(-n2cnc(C(=O)NNC(=S)Nc3ccc(Cl)cc3)c2)n1 | i | i | i | 7.31µM | 11.6µM
COc1ccc(/C=N/n2cnc3c([nH]c4ccc(F)cc43)c2=O)cc1CN1CCCC1 | i | i | i | 5.17µM | 3.26µM
O=C1C(Cc2ccccc2)SC(=Nc2ccccc2)N1c1ccccc1 (stereo not given) | i | i | i | i | ?
CCOc1ccc(-c2cc(NC(=O)c3cccc(Cl)c3)c(C(=O)OC)s2)cc1 | nt | nt | nt | i | i
COc1ccccc1N(CC(=O)NCc1ccco1)S(=O)(=O)c1ccc(C)cc1 | i | i | -85 | i | i
CSc1cccc(NC(=S)NCCCN2CCN(c3ccc(F)cc3)CC2)c1 | i | i | i | i | i
CCOC(=O)N1CCC(NC(=O)c2cc3c(-c4cccc(OC)c4)nn(C)c3s2)CC1 | i | i | i | 23µM | ?
CCOC(=O)c1c(NC(=O)CSc2nnc(-c3cccnc3)o2)sc(C(C)=O)c1C | i | i | i | ? | 21µM
Cc1ccc(NNC(=O)CCc2ccccc2)c(C)c1 | ? | 26µM | nt | i | i
CCCc1[nH]nc2c1C(c1ccoc1)C(C#N)=C(N)O2 (stereo not given) | i | i | -80.1 | ? | ?
Cc1onc(-c2ccccc2)c1C(=O)NNC(=S)NC(=O)c1ccc2c(c1)OCO2 | ? | ? | i | i | 1.6µM
CC(=O)Oc1ccc(-c2csc(Nc3ccc(Cl)cn3)n2)cc1 | i | ? | i | ? | ?
Cc1ccccc1NC(=O)CSc1cn[nH]n1 | i | i | i | i | i
CCCCNC(=O)C1C(c2ccc(OC)cc2)=Nc2ccccc2N1C(=O)Cc1cc(OC)cc(OC)c1 (stereo not given) | i | i | i | ? | ?
COc1ccc(-c2cc(CS(=O)(=O)c3ccccc3)on2)cc1 | i | i | i | i | i
COc1cc(NC(=S)Nc2cccc(Cl)c2Cl)c(OC)cc1Cl | i | i | i | i | i
CCOc1ccc(CNC(=O)Cn2ccc3cc(S(=O)(=O)N4CCCC4)ccc32)cc1 | i | i | i | i | i
Cn1c(SCC(=O)NC2(C#N)CCCCC2)nnc1-c1cccnc1 | i | i | i | i | i
C[C@H](c1ccccc1)N1C[C@@H](COCc2ccccc2)Oc2cc(N3CC[C@@H](N(C)C)C3)ccc2S1(=O)=O | ? | ? | i | 18µM | ?
SMILES | HT1080-NT tox | HT1080 IDH1KD tx | IL1B secr inh | DT40 TDP1 CPT | TDP1 cell noCPT
Cc1ccccc1-c1cc2nc(NCc3ccc(N(C)C)cc3)n(C)c(=O)c2s1 | ? | ? | i | ? | 16µM
CCCCNC(=O)c1ccc2c(OCC)n(CCCC)nc2c1 | i | i | i | i | i
COc1ccc(/C=N/NC(=O)c2ccc3c(c2)OCCO3)cc1[N+](=O)[O-] | i | i | i | i | i
Cc1ccc(S(=O)(=O)N2CCN(c3nc(-c4ncco4)nc4ccccc34)CC2)cc1 | i | i | nt | 11µM | 11µM
CC(C)(C)C(=O)Nc1cccc(C(=O)c2cccc(NC(=O)C(C)(C)C)c2)c1 | i | i | i | ? | 8.2µM
O=C(N/N=C/c1cccs1)c1cc(C2CC2)nc2ccccc12 | ? | ? | i | 3.7µM | 2.9µM
O=C(N/N=C/c1ccco1)c1cc(-c2ccncc2)nc2ccccc12 | ? | ? | i | 7.3µM | 7.3µM
COC(=O)/C(=C\c1ccc([N+](=O)[O-])cc1)NC(=O)c1ccccc1 | i | i | i | i | i
Cc1oc2ncnc(N3CCOCC3)c2c1C(=O)N1CCN(c2cccc(C(F)(F)F)c2)CC1 | nt | nt | nt | ? | i
CN1CCN(c2ccncc2S(=O)(=O)N2CCCCC2)CC1 | i | i | i | i | i
CCOc1ccc(CN(C)C(=O)c2cccc(S(=O)(=O)Nc3ccccc3OC)c2)cc1OC | i | i | i | ? | 14.6µM
Cc1ccc(CN2C(=O)N/C(=C\c3ccc(N4CCOCC4)cc3)C2=O)cc1 | i | i | i | i | ?
O=C(Nc1cccnc1)c1ccc(-c2ccccc2)cc1 | i | i | i | i | ?
O=C(NC1CCCCC1)c1ccc(Cn2c(SCc3ccc(F)cc3)nc3cccnc32)cc1 | nt | nt | nt | i | i
O=C(Nc1ccccc1N1CCCC1)c1cccc(-c2cc3ccccc3oc2=O)c1 | i | i | i | ? | 21µM
O=C(O)C1Oc2ccccc2C1c1ccccc1 (stereo not given) | i | i | i | i | i
CC(C)Cn1c(CCCNC(=O)c2ccco2)nc2ccccc21 | i | i | i | i | ?
CCOC(=O)C1=C(C)NC(SC)=C(C#N)C1CC(C)C (stereo not given) | 1.8µM | 2.6µM | ? | 3.7µM | 3.7µM
CC(C)C1/C(=N/O)CC(c2ccccc2)NC1c1ccccc1 (stereo not given) | ? | ? | i | 16µM | 21µM
Cc1ccc(S(=O)(=O)NNc2c3ccccc3nc3ccc(Cl)cc23)cc1 | i | i | i | 23µM | 8.2µM
O=C(Nc1c2c(nn1-c1ccc(Cl)cc1)CS(=O)(=O)C2)c1ccc2c(c1)OCO2 | i | i | i | i | i
CCN(CC)CCCn1c2c(c(SCC(=O)Nc3nccs3)nc1=O)CCC2 | i | i | i | i | i
Cc1oc(-c2ccc(Cl)cc2)nc1CN1CCCC(C(=O)NCCc2ccccc2)C1 (stereo not given) | nt | nt | nt | 8.2µM | 5.8µM
CCNc1nc(SCC(=O)Nc2ccc(Cl)c(Cl)c2)nc(N(C)C)n1 | i | i | i | ? | 15µM
Cc1c(C(=O)N2CCCCCC2)c(S(=O)(=O)Nc2ccc(OC(F)(F)F)cc2)c(C)n1C | nt | nt | nt | 23.1µM | 16.4µM
COc1ccc(OC)c(N(C(=O)c2snc(C(N)=O)c2N)C(C(=O)NCc2ccccc2)c2ccc(O)cc2)c1 (stereo not given) | i | i | -79 | ? | ?
COc1ccc(C2C=C(c3ccccc3)Nc3nnnn32)cc1 (stereo not given) | i | i | i | i | ?
